Holding throughout (test): NCI-60 one-dose screen, 48 h (100 = growth as untreated, 0 = no growth, -100 = all killed)
The test system of one test is SR leukemia. Particulars: 10 µM.
The test system of another test is RPMI-8226 leukemia. As to conditions: 10 µM.
For the next test, the system named is OVCAR-8 ovarian. Particulars: 10 µM.
In another test the test system is OVCAR-5 ovarian. Particulars: 10 µM.
A further test concerns SK-OV-3 ovarian. As to conditions: 10 µM.
The test system of a further test is IGROV1 ovarian. As to conditions: 10 µM.
The next test concerns OVCAR-3 ovarian. Particulars: 10 µM.
In the next test the test system is HS 578T breast. Particulars: 10 µM.
A further test has as its system NCI/ADR-RES ovarian. Particulars: 10 µM.
Another test deals with T-47D breast. Particulars: 10 µM.
The next test deals with BT-549 breast. Particulars: 10 µM.
Another test deals with SW-620 colon. Particulars: 10 µM.
The test system of another test is MCF7 breast. Particulars: 10 µM unless noted.
In a further test the test system is HCT-116 colon. Particulars: 10 µM.
In the next test the test system is HCC-2998 colon. As to conditions: 10 µM.
For another test, the system named is KM12 colon. Particulars: 10 µM.
The next test has as its system OVCAR-4 ovarian. As to conditions: 10 µM.
In another test the test system is MDA-MB-435 melanoma. Particulars: 10 µM.

Compounds without any hit were thinned out: in the full panel of roughly 83,000, 20% have a hit.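 Compound tested at a single concentration for 48 hours in 96-well plates; a percent growth value below 10 was scored as active.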 A number with no mark means an inactive call. Active and inactive are the calls of the source.

Consider `COc1cc(C(=O)N/N=C/c2cccc([N+](=O)[O-])c2)cc(OC)c1OC`, for which the growth in the test on SR leukemia is 28.5%; in the test on RPMI-8226 leukemia, 77.1%; in the test with OVCAR-8 ovarian, 83.1%; with OVCAR-5 ovarian it was 83.7%; in the test with SK-OV-3 ovarian, 67.2%; in the test on IGROV1 ovarian, 60.6%. Also, the growth in the test with OVCAR-3 ovarian was 12.2%; in the test on HS 578T breast, 49.3%; in the test with NCI/ADR-RES ovarian, 38.1%; with T-47D breast it was 51.9%; in the test on BT-549 breast it was 58%; in the test on SW-620 colon it was 23.8%. Moreover, the growth was 23.9% in the test on MCF7 breast, 23.9% in the test on HCT-116 colon, 52.7% in the test on HCC-2998 colon and 19% with KM12 colon.
Consider `O=c1cc2oc3cc(O)c(O)cc3c(-c3ccccc3O)c-2cc1O`, for which the growth in the test with SR leukemia was 82.7%; in the test with RPMI-8226 leukemia, 12.1%; with OVCAR-8 ovarian, 75.1%; with OVCAR-5 ovarian, 94.8%; with OVCAR-4 ovarian, 70.1%; with SK-OV-3 ovarian, 57.4%. Moreover, the growth with IGROV1 ovarian is 63.9%; with NCI/ADR-RES ovarian it was 78.4%; in the test with T-47D breast, 70.8%; in the test on BT-549 breast it was 77.7%; in the test with MDA-MB-435 melanoma, 68.9%; in the test on SW-620 colon, 89.3%. The growth is 75.8% in the test on MCF7 breast, 59.2% with HCT-116 colon, 94.7% in the test with HCC-2998 colon and 92.7% with KM12 colon.
As to `O=C(c1ccccc1)C1CCC1`, the growth is 92.7% with SR leukemia; 98.9% with RPMI-8226 leukemia; 99.1% in the test with OVCAR-8 ovarian; 109% with OVCAR-5 ovarian; 100% with SK-OV-3 ovarian; 114% in the test on IGROV1 ovarian. The growth with OVCAR-3 ovarian is 108%; in the test on HS 578T breast it was 115%; in the test with NCI/ADR-RES ovarian, 107%; in the test on T-47D breast it was 99.7%; in the test with MDA-MB-435 melanoma, 112%; with SW-620 colon, 103%. Further, the growth in the test on MCF7 breast was 71.5%; in the test on HCT-116 colon, 106%; with HCC-2998 colon it was 100%; in the test with KM12 colon, 105%.
Turning to `CCOC(=O)c1[nH]c(C)c(C(=O)O)c1C`, the growth is 97.6% with SR leukemia; 96.6% in the test on RPMI-8226 leukemia; 105% with OVCAR-8 ovarian; 113% in the test on OVCAR-5 ovarian; 118% in the test on SK-OV-3 ovarian; 108% in the test on IGROV1 ovarian. For the same compound, the growth was 115% in the test on OVCAR-3 ovarian; 131% in the test on HS 578T breast; 107% in the test on NCI/ADR-RES ovarian; 109% in the test on T-47D breast; 107% in the test on SW-620 colon; 78.9% with MCF7 breast. For the same compound, the growth in the test with HCT-116 colon is 116%; in the test with HCC-2998 colon it was 107%; in the test on KM12 colon, 110%.
Turning to `Nc1ccc(C(=O)c2ccc(N)c(Br)c2)cc1Br`, the growth in the test with SR leukemia was 26.1%; in the test on RPMI-8226 leukemia, 30.5%; in the test with OVCAR-8 ovarian it was 26.4%; in the test with OVCAR-5 ovarian, 40%; in the test with OVCAR-4 ovarian, 49.1%; in the test on SK-OV-3 ovarian, 8.33% (active). Moreover, the growth in the test on IGROV1 ovarian was 32.8%; in the test with HS 578T breast, -14.8% (active); in the test with NCI/ADR-RES ovarian it was 0.17% (active); in the test on T-47D breast, 43.5%; in the test with BT-549 breast, 56.4%; in the test with MDA-MB-435 melanoma it was -3.36% (active). The growth was 21.2% with SW-620 colon, 13.2% in the test with MCF7 breast, 14.8% with HCT-116 colon and 14.1% with HCC-2998 colon.
On to `CC[N+](C)(CC)CCO`, for which the growth in the test with SR leukemia is 104%; in the test on RPMI-8226 leukemia, 102%; in the test with OVCAR-8 ovarian it was 94.3%; in the test on OVCAR-5 ovarian, 100%; in the test with SK-OV-3 ovarian, 103%; in the test on IGROV1 ovarian it was 104%. The growth is 108% in the test with OVCAR-3 ovarian; 107% in the test with HS 578T breast; 105% in the test on NCI/ADR-RES ovarian; 93.4% with T-47D breast; 99.9% with BT-549 breast; 100% in the test with MDA-MB-435 melanoma. Further, the growth in the test with SW-620 colon is 100%; in the test on MCF7 breast, 103%; with HCT-116 colon it was 105%; in the test on HCC-2998 colon, 102%; in the test on KM12 colon, 110%.
On to `COc1ccc(NC(=O)CCl)cc1`, for which the growth in the test with SR leukemia is 56.3%; with RPMI-8226 leukemia, 55.8%; with OVCAR-8 ovarian it was 80.8%; in the test on OVCAR-5 ovarian, 68.2%; in the test with SK-OV-3 ovarian it was 87.7%; in the test on IGROV1 ovarian, 59%. The growth with NCI/ADR-RES ovarian is 77%; in the test on T-47D breast it was 62.7%; in the test on BT-549 breast, 66.3%; in the test on MDA-MB-435 melanoma it was 87%; in the test on SW-620 colon, 98.3%; in the test on MCF7 breast it was 64.4%. For the same compound, the growth in the test on HCT-116 colon is 53.5%; in the test with HCC-2998 colon, 99.6%; with KM12 colon, 85.5%.
Turning to `CC1(C(N)=O)CCC(C(=O)O)C1(C)C` (stereo unspecified), the growth with SR leukemia was 111%; with RPMI-8226 leukemia, 100%; in the test with OVCAR-8 ovarian, 105%; in the test on OVCAR-5 ovarian, 98.2%; with OVCAR-4 ovarian it was 102%; in the test on SK-OV-3 ovarian it was 94.4%. Also, the growth in the test on OVCAR-3 ovarian was 119%; with HS 578T breast, 105%; with NCI/ADR-RES ovarian, 110%; in the test with T-47D breast, 91.3%; in the test on BT-549 breast, 99.7%; in the test on MDA-MB-435 melanoma it was 97.4%. The growth was 111% in the test on SW-620 colon; 88.4% in the test on MCF7 breast; 99.7% in the test on HCT-116 colon; 99.4% in the test with HCC-2998 colon; 111% in the test with KM12 colon.
As for `O=C(O)c1ccccc1NCc1ccco1`, the growth in the test with SR leukemia was 87.8%; in the test on RPMI-8226 leukemia it was 79.1%; in the test on OVCAR-8 ovarian, 94.2%; in the test with OVCAR-5 ovarian it was 93.1%; with OVCAR-4 ovarian, 99.1%; with SK-OV-3 ovarian it was 109%. Moreover, the growth was 111% in the test on OVCAR-3 ovarian; 107% in the test with HS 578T breast; 94.5% in the test on NCI/ADR-RES ovarian; 103% in the test with T-47D breast; 101% in the test on BT-549 breast; 119% in the test on MDA-MB-435 melanoma. Moreover, the growth in the test with SW-620 colon is 102%; with MCF7 breast, 97.4%; in the test on HCT-116 colon, 105%; with HCC-2998 colon it was 80.9%; in the test on KM12 colon, 117%.
Turning to `O=S(=O)(O)C(Nc1ccccc1)c1ccccc1` (stereo unspecified), the growth is 98.9% in the test on SR leukemia; 100% in the test with RPMI-8226 leukemia; 104% with OVCAR-8 ovarian; 92.4% with OVCAR-5 ovarian; 102% with OVCAR-4 ovarian; 97% in the test on SK-OV-3 ovarian. Further, the growth with OVCAR-3 ovarian is 107%; in the test on HS 578T breast, 93.2%; in the test on NCI/ADR-RES ovarian it was 96.9%; with T-47D breast, 93.7%; in the test on MDA-MB-435 melanoma, 104%; in the test on SW-620 colon it was 102%. Further, the growth was 98.5% in the test with MCF7 breast, 103% with HCT-116 colon, -12.8% (active) in the test with HCC-2998 colon and 100% in the test with KM12 colon.

The record behind these values is PubChem BioAssay (NCI).
